# Source: PubChem BioAssay (Tox21)
# A number with no mark means an inactive call. Records with an inconclusive call do not appear. Entries that show only a call come without a potency. Active and inactive are the calls of the source. Unless noted, the call rests on the fitted dose curve; in most records, active means well fitted curve in the direction sought with a large enough effect in the repeat runs; inconclusive means weak or mixed curves; inactive means no such curve, though single readings can be large; an effect the other way counts as inactive or inconclusive.
# Assays:
# [1] = qHTS assay to identify small molecule antagonists of the androgen receptor (AR) signaling pathway using the MDA cell line in the presence of 0.5 nM R1881 - cell viability counter screen (AID 1259242); further: nearly all actives have a fitted effect of over 45% in size; further: potency means the concentration at half of the fitted maximal effect
# How it was run: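 Live-cell protease fluorescence, CellTiter-Fluor, 30 min at 37C. Cells: MDA-kb2, 3,000/well, preincubated 5 hr. Compounds plus 0.5 nM R1881 final, 16 hr, 37C, 0% CO2.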
# [2] = biological target: Estrogen receptor (Homo sapiens) (UniProt P03372); test: qHTS assay to identify small molecule antagonists of the estrogen receptor alpha (ER-alpha) signaling pathway using the BG1 cell line in the presence of 0.1 nM 17-beta-estradiol (AID 1259244); further: nearly all actives have a fitted effect of over 50% in size; further: potency means the concentration at half of the fitted maximal effect
# Chain of Estrogen receptor (Homo sapiens) (P03372 whole entry, looked up): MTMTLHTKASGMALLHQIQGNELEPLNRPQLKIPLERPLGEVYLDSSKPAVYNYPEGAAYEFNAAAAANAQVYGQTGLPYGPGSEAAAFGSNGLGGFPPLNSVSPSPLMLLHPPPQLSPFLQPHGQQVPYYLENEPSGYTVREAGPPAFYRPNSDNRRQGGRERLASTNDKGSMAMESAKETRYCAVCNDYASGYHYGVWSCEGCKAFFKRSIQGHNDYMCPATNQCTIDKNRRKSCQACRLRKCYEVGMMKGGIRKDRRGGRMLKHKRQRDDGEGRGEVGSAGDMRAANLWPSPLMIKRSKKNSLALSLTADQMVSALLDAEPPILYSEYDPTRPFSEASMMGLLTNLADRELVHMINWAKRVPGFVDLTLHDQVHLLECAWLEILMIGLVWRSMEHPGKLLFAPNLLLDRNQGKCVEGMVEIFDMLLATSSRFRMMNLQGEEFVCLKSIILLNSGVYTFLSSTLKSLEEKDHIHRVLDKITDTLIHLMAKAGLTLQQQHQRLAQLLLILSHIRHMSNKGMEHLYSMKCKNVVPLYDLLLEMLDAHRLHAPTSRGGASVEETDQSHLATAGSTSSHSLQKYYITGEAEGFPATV
# How it was run: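 Luminescence after ONE-Glo (30 min, room temperature) measured ERE-luciferase activity in VM7Luc4E2 cells treated 22 h with compound and 0.1 nM final 17beta-estradiol as stimulator.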
# [3] = qHTS assay to identify small molecule HDAC inhibitors (AID 1259364); further: potency means the concentration at half of the fitted maximal effect;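 further: wild-type HCT-116 cells with endogenous class I/II HDAC activity; nearly all actives have a fitted effect of over 45% in size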; on activity change, negative = inhibition: top concentration of the series differs between compounds
# How it was run: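 HCT-116 (wild type), 1,500 cells/well, overnight; compound 2 hr 37C 5% CO2; HDAC-Glo I/II reagent 30 min RT; luminescence readout.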
# [4] = qHTS assay to identify small molecule HDAC inhibitors - cell viability counter screen (AID 1259365); further: series mostly up to about 92 µM; nearly all actives have a fitted effect of over 50% in size
# How it was run: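 HCT-116 (wild type), 1,500 cells/well, overnight 37C/5% CO2; compound in DMSO 2hr; CellTiter-Glo 30min RT; luminescence read.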
# [5] = qHTS assay to identify small molecule agonists of the sonic hedgehog signaling (Shh) pathway - cell viability counter screen (AID 1259366); further: nearly all actives have a fitted effect of over 50% in size; further: potency means the concentration at half of the fitted maximal effect
# How it was run: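 CellTiter-Fluor fluorescence read-out, 1 hr at 37C, added after 23hr compound exposure. Cells: 3T3 Gli1-Luc, an NIH/3T3 clone with stably integrated Gli1-Luc reporter, plated 4hr before compound.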
# [6] = qHTS assay to identify small molecule antagonists of the sonic hedgehog signaling (Shh) pathway - cell viability counter screen (AID 1259367); further: nearly all actives have a fitted effect of over 55% in size; further: potency means the concentration at half of the fitted maximal effect
# How it was run: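 Viability was read by CellTiter-Fluor fluorescence in the same wells, reagent added 23 hr into compound treatment and incubated 1 hr at 37C. The 3T3 Gli1-Luc reporter cells (2,000/well) received conditioned medium after compound and ran 24 hr.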
# [7] = qHTS assay to identify small molecule agonists of the sonic hedgehog signaling (Shh) pathway (AID 1259368; calls by dose curve;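 further: NIH/3T3-derived 3T3Gli1-Luc cells carrying a stable Gli1-driven firefly luciferase reporter; series mostly up to about 92 µM; nearly all actives have a fitted effect of over 15% in size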)
# How it was run: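 Read-out: firefly luciferase luminescence from a Gli1 response element reporter stably integrated in NIH/3T3-derived 3T3Gli1-Luc cells, measured 30 min at room temperature after reagent addition. Compound exposure lasted 24 hr at 37 C, 5% CO2.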
# [8] = qHTS assay to identify small molecule antagonists of the sonic hedgehog signaling (Shh) pathway (AID 1259369; calls by dose curve; further: nearly all actives have a fitted effect of over 45% in size; further: potency means the concentration at half of the fitted maximal effect)
# How it was run: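 Luminescence readout: firefly Luc under Gli1 response element in 3T3Gli1-Luc cells (NIH/3T3 clone). Antagonist mode, stimulation by conditioned medium; compound exposure 24hr at 37 C, 5% CO2.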
# [9] = qHTS assay to identify small molecule phospholipidosis (PLD) inducers (AID 1259344; active means well fitted curve in the direction sought with a large enough effect; an effect the other way counts as inactive or inconclusive; further: potency means the concentration at half of the fitted maximal effect)
# How it was run: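 Phospholipid accumulation was scored by imaging: fixed, Hoechst-counterstained HepG2 cells stained with LipidTOX Red after 24 h compound exposure at 37 C. Read-outs were pit count and pit intensity per well or per cell, with amiodarone and DMSO controls.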
compound,measurement,setting,value
CCCCCCCC(C)=O,Potency,[1],inactive
same,Potency,[2],inactive
same,Potency,[3],inactive
same,Potency,[4],inactive
same,Potency,[5],inactive
same,Potency,[6],inactive
same,Potency,[7],inactive
same,Potency,[8],inactive
CCc1c(C(=O)O)c(=O)cnn1-c1ccc(Cl)cc1,Potency,[1],inactive
same,Potency,[2],inactive
same,Potency,[3],inactive
same,Potency,[4],inactive
same,Potency,[5],inactive
same,Potency,[6],inactive
same,Potency,[7],inactive
same,Potency,[8],inactive
CCCC(CC)CCCCCCCN (stereo not given),Potency,[1],inactive
same,Potency,[2],inactive
same,Potency,[4],inactive
same,Potency,[5],inactive
same,Potency,[6],inactive
same,Potency,[7],inactive
CCOC(=O)COc1ccc(C)cc1,Potency,[1],inactive
same,Potency,[2],inactive
same,Potency,[3],inactive
same,Potency,[4],inactive
same,Potency,[5],inactive
same,Potency,[6],inactive
same,Potency,[7],inactive
same,Potency,[8],inactive
O=C1C=CC(=O)N1c1ccccc1,Potency,[1],61.1 µM (active)
same,Potency,[2],61.1 µM (active)
same,Potency,[3],27.3 µM (active)
same,Potency,[5],9.69 µM (active)
same,Potency,[6],12.2 µM (active)
same,Potency,[7],inactive
same,Potency,[8],6.11 µM (active)
CCN1CCN(c2cc(-c3ccc(F)cc3)c3c(n2)CCCCCC3)CC1,"viability change, negative = cytotoxic",[1],1.73% [at 19 µM]
same,PLD induction,[9],12.7% [at 7.66 µM]
same,"activity change, negative = inhibition",[3],1.74% [at 19 µM]
same,"activity change, negative = cytotoxicity",[4],-2.01% [at 19 µM]
same,"viability change, negative = cytotoxic",[5],-8.82% [at 19 µM]
same,"viability change, negative = cytotoxic",[6],-5.57% [at 19 µM]
same,activity change,[7],"-0.431% [at 18.9 µM, active compounds read high]"
same,"activity change, negative = inhibition",[8],15.3% [at 19 µM]
O=Nc1ccc(NO)cc1,Potency,[1],inactive
same,Potency,[2],50.5 µM (active)
same,Potency,[4],inactive
same,Potency,[8],14.2 µM (active)
O=C(O)CCn1c2c(c3ccccc31)C[C@H](NS(=O)(=O)c1ccc(F)cc1)CC2,Potency,[1],inactive
same,Potency,[9],inactive
same,Potency,[3],inactive
same,Potency,[4],inactive
same,Potency,[5],inactive
same,Potency,[6],inactive
same,Potency,[7],inactive
same,Potency,[8],inactive
CCCCCCOc1ccc(O)cc1,Potency,[1],inactive
same,Potency,[2],inactive
same,Potency,[4],inactive
same,Potency,[5],inactive
same,Potency,[7],inactive
same,Potency,[8],inactive
CCCCCCCC/C=C\CCCCCCCC(=O)NCc1ccc(O)c(OC)c1,Potency,[1],inactive
same,Potency,[9],inactive
same,Potency,[3],inactive
same,Potency,[4],inactive
same,Potency,[5],inactive
same,Potency,[6],inactive
same,Potency,[7],inactive
same,Potency,[8],inactive
C[C@H]1O[C@@H](O[C@H]2[C@@H](O)C[C@H](O[C@H]3[C@@H](O)C[C@H](O[C@H]4CC[C@@]5(C)[C@H](CC[C@@H]6[C@@H]5C[C@@H](O)[C@]5(C)[C@@H](C7=CC(=O)OC7)CC[C@]65O)C4)O[C@@H]3C)O[C@@H]2C)C[C@H](O)[C@@H]1O,Potency,[1],inactive
same,Potency,[9],11.2 µM (active)
same,Potency,[3],inactive
same,Potency,[4],inactive
same,Potency,[5],inactive
same,Potency,[6],inactive
same,Potency,[7],inactive
CCCCCCCCCCc1ccccc1,Potency,[1],inactive
same,Potency,[2],inactive
same,Potency,[4],inactive
same,Potency,[5],inactive
same,Potency,[6],inactive
same,Potency,[7],inactive
same,Potency,[8],inactive
CN1CN(C)CN(C)C1,Potency,[1],inactive
same,Potency,[2],inactive
same,Potency,[4],inactive
same,Potency,[5],inactive
same,Potency,[6],inactive
same,Potency,[7],inactive
same,Potency,[8],inactive
Clc1ccc(C(Cn2ccnc2)OCc2ccsc2Cl)c(Cl)c1 (stereo not given),Potency,[1],inactive
same,Potency,[9],inactive
same,Potency,[3],inactive
same,Potency,[4],inactive
same,Potency,[7],inactive
same,Potency,[8],11.9 µM (active)
CC(=O)O[C@@H]1C[C@@H]2CC[C@@]1(C)C2(C)C,Potency,[1],inactive
same,Potency,[3],inactive
same,Potency,[4],inactive
same,Potency,[5],inactive
same,Potency,[6],inactive
same,Potency,[7],inactive
same,Potency,[8],inactive
